Source: PubChem BioAssay
Tg IFNy HTS: T. gondii growth inhibition with IFN-gamma, primary screen, cell-based | Toxoplasma gondii growth in IFN-gamma-treated host cells; hits give low values | activity change, negative = inhibition, % (no concentration beside the values) | 3.8% of 69,000 active | AID 1259416, 2018; in the data active means activity change below about -70%, passing the limit was not always enough;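 further: host cells are HeLa cells infected with Toxoplasma gondii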
Active calls of the source: *; ! = a repeat was not active. This excerpt belongs to a sample that is enriched for hits.

How did Cc1nnsc1CN(C)C(=O)c1cccc(-n2cccn2)c1 do in these assays?
Tg IFNy HTS: 0.1

Results for COCCN1C(=O)CCc2cc(NS(=O)(=O)c3ccc(C)cc3C)ccc21 ?
Tg IFNy HTS: -13.8

How did Cc1ccc(C(=O)N2CCc3c([nH]c4ccccc34)C2c2cccc(C)c2)cc1 (centres undefined) do in these assays?
Tg IFNy HTS: 207.5

What do the screens show for `O=C(Nc1ncn[nH]1)c1sc2ccccc2c1Cl`?
Tg IFNy HTS: 11.4

What do the screens show for `O=C(Cn1ncc2c(N3CCCCCC3)ncnc21)NCc1ccc2c(c1)OCO2`?
Tg IFNy HTS: -96.5*

How did COc1ccc(OC)c(S(=O)(=O)Oc2ccccn2)c1 do in these assays?
Tg IFNy HTS: 30.0

How did COc1ccc(S(=O)(=O)Nc2ccc3c(c2)C(=O)N([C@H](C)CO)C[C@H](C)[C@@H](CN(C)Cc2ccc(C(F)(F)F)cc2)OCCCC[C@@H](C)O3)cc1 do in these assays?
Tg IFNy HTS: -90.9*

Results for CCOC(=O)c1ccc(CN2Cc3ncccc3C2=O)o1 ?
Tg IFNy HTS: -3.8

How did COc1ccccc1C(=O)N1CCc2c([nH]c3ccccc23)C1c1ccccc1 (centres undefined) do in these assays?
Tg IFNy HTS: 57.9

How did CC(=O)CC1N(C2CCCC2)C(=O)C2N(Cc3ccc(Cl)cc3)C(=O)C3CC(=O)OC321 (centres undefined) do in these assays?
Tg IFNy HTS: -41.8

What do the screens show for `Cc1ccc(S(=O)(=O)Nc2ccc3c(c2)C(=O)N([C@@H](C)CO)C[C@@H](C)[C@H](CN(C)S(=O)(=O)c2cccs2)OCCCC[C@@H](C)O3)cc1`?
Tg IFNy HTS: -103.2*

How did CCOCC1CN(S(=O)(=O)c2cccs2)Cc2nccn2C1 (centres undefined) do in these assays?
Tg IFNy HTS: 67.1

Results for O=C(Cn1ncc2c(N3CCOCC3)ncnc21)NCc1ccc(C(F)(F)F)cc1 ?
Tg IFNy HTS: -35.0

What do the screens show for `c1cc2c(cc1OCC1CCN(Cc3cc4n(n3)CCNC4)CC1)CCC2`?
Tg IFNy HTS: -87.4*

What do the screens show for `Cn1cc(S(=O)(=O)Nc2ccccc2N2CCOCC2)c(C(F)(F)F)n1`?
Tg IFNy HTS: -23.8

How did CN(Cc1cccnc1)C1CCN(C(=O)c2ccnnc2)C(C(=O)O)C1 (centres undefined) do in these assays?
Tg IFNy HTS: 0.6

Results for COc1cccc(-c2nc3c(s2)CN(C(=O)Nc2ccccc2C)CC3)c1 ?
Tg IFNy HTS: 25.4

Results for FC(F)(F)c1oc(-c2ccccc2Cl)cc1-c1nc(-c2cccs2)no1 ?
Tg IFNy HTS: -3.9

Results for O=c1ncn(Cc2ccccn2)cc1-c1ccccc1 ?
Tg IFNy HTS: 43.7

Results for CC[N+](CC)(CC)CCC(O)(c1ccccc1)C1CCCCC1 (centres undefined) ?
Tg IFNy HTS: 21.8

What do the screens show for `O=C1C[C@H]2CC[C@@H](CN1)N2C(=O)CCN1CCCCO1`?
Tg IFNy HTS: 4.8

Results for CC(=O)NCCc1csc(C2CCCN(C(=O)/C=C/c3ccccc3Cl)C2)n1 (centres undefined) ?
Tg IFNy HTS: -6.4

What do the screens show for `Cc1nc(-c2cccc(F)c2)sc1CCNC(=O)C(=O)Nc1ccccc1C#N`?
Tg IFNy HTS: 25.3

What do the screens show for `COc1cc(C(=O)OCCCN(C)C)cc(OC)c1OC`?
Tg IFNy HTS: 0.1

Results for CC(=O)c1cccc(NC(=O)Nc2nc(SCc3ccc(F)cc3)ns2)c1 ?
Tg IFNy HTS: -107.2*

What do the screens show for `Cc1c(-c2cccc(CN3CCOCC3)c2)c(=O)[nH]c2ccccc12`?
Tg IFNy HTS: -22.1

Results for Cc1nnc(SCCNC(=O)c2cc(C3CC3)[nH]n2)s1 ?
Tg IFNy HTS: -0.2

What do the screens show for `COCC(=O)N1CCC2(CC1)CN(c1cncnc1)C(=O)CO2`?
Tg IFNy HTS: 80.4

What do the screens show for `Cc1nc(-c2cccs2)sc1-c1ccnn1C(=O)NC(C)C`?
Tg IFNy HTS: 98.0

How did Cc1ccc(C(NC(=O)c2cc3ccc(N(C)C)cc3[nH]2)c2ccncc2)cc1 (centres undefined) do in these assays?
Tg IFNy HTS: -67.5

Results for COC(=O)C1=C(C)NC(C)=C(C(=O)NCCCN2CCC(c3ccccc3)(c3ccccc3)CC2)C1c1ccc([N+](=O)[O-])cc1 (centres undefined) ?
Tg IFNy HTS: -75.8*

How did Cn1cnnc1Sc1cc(C#N)c(C#N)cc1Sc1nncn1C do in these assays?
Tg IFNy HTS: -41.4

How did Cc1cc(CN(C)C(=O)c2cccc(NCc3ccc(C)s3)c2)on1 do in these assays?
Tg IFNy HTS: -24.5

What do the screens show for `COCCN(Cc1cccs1)C(=O)c1c(C)nc2ncccn12`?
Tg IFNy HTS: -7.9

Results for c1cncc(Oc2ccccc2-n2cnnc2)c1 ?
Tg IFNy HTS: 282.7

What do the screens show for `CC(C)(C)C1CCc2onc(C(=O)NCC(C)(C)N3CCCCC3)c2C1` (centres undefined)?
Tg IFNy HTS: -14.6

Results for CC(C)C[C@H](NC(=O)[C@@H](NC(=O)c1cccc(-c2ccccc2)n1)[C@@H](C)O)B(O)O ?
Tg IFNy HTS: -64.3

Results for CN(CCC(=O)N1CCOC(c2ccc(Cl)cc2)C1)S(C)(=O)=O (centres undefined) ?
Tg IFNy HTS: 14.0

How did O=S(=O)(c1ccccc1)N1CCC2(CN(Cc3ccccc3F)C2)C1 do in these assays?
Tg IFNy HTS: -2.6

Results for Cc1cc(C)n(Cc2ccc(C(=O)N3CCCC(O)(CO)C3)cc2)n1 (centres undefined) ?
Tg IFNy HTS: -0.7

What do the screens show for `CC[C@@H](C(=O)O)[C@@H]1O[C@@H]([C@@H](C)[C@H](O)[C@H](C)C(=O)[C@H](CC)[C@H]2O[C@]3(C=C[C@@H](O)[C@]4(CC[C@@](C)(C5CC[C@](O)(CC)[C@H](C)O5)O4)O3)[C@H](C)C[C@@H]2C)[C@@H](C)C[C@H]1C` (some centres undefined)?
Tg IFNy HTS: -81.4*

Results for CCn1c(C2CCCN(C(=O)C(=O)c3cccnc3)C2)nn(C)c1=O (centres undefined) ?
Tg IFNy HTS: -4.9

How did Cc1cc(N2CCCC2)nc(C2CCN(S(=O)(=O)c3c(C)nn(C)c3Cl)CC2)n1 do in these assays?
Tg IFNy HTS: -4.5

How did Cc1cnn(Cc2nc(-c3ccc(NC(=O)c4ccccc4)cc3)oc2C)c1 do in these assays?
Tg IFNy HTS: -38.4

What do the screens show for `Cc1ccc(-c2nc3c(s2)CN(S(=O)(=O)c2ccc(F)cc2F)CC3)cc1`?
Tg IFNy HTS: -87.7*

Results for COc1ccc(-c2nnc(-c3nc(Nc4cccc(Br)c4)c4ccccc4n3)o2)cc1 ?
Tg IFNy HTS: 25.0

What do the screens show for `COc1ccc(CCNc2ncnc3c2cnn3-c2ccccc2)cc1OC`?
Tg IFNy HTS: 21.2

How did CCOCC1CN(C(=O)C2=CCCC2)Cc2cnn(C)c21 (centres undefined) do in these assays?
Tg IFNy HTS: 0.3

How did O=C(COc1ccccc1)Nc1ccccc1N1CCCC1 do in these assays?
Tg IFNy HTS: 34.6

How did CO[C@H]1CN(Cc2nccn2C(C)C)CC[C@H]1N do in these assays?
Tg IFNy HTS: 0.2

What do the screens show for `C[C@@H]1CN([C@@H](C)CO)C(=O)c2c(c3ccccc3n2C)-c2ccccc2CO[C@@H]1CN(C)S(=O)(=O)c1ccc([N+](=O)[O-])cc1`?
Tg IFNy HTS: -50.0

How did COC1CCN(S(=O)(=O)N2CCCC2c2ccc(F)cc2)CC1 (centres undefined) do in these assays?
Tg IFNy HTS: -44.4

Results for CCOc1ccc(-c2nc3c(s2)CN(S(=O)(=O)c2ccccc2C)CC3)cc1 ?
Tg IFNy HTS: -94.0*

How did N[C@@H]1CC[C@@H](NS(=O)(=O)c2ccccc2OC(F)(F)F)C1 do in these assays?
Tg IFNy HTS: -3.6

Results for Cc1ccc(NC(=O)N2CCC(c3nc(C(=O)N4CCOCC4)c(C)o3)CC2)c(C)c1 ?
Tg IFNy HTS: 12.4

How did CN(C)C(=O)N1CCO[C@@H]2[C@H]1CC[C@H]2OCC1CCOCC1 do in these assays?
Tg IFNy HTS: -72.5*
